Assay [1] is described as follows: inhibitors of TNFa-induced NFkB p65 translocation, primary screen, imaging, HUVEC, MLSMR starter and 10KST1 sets (AID 438;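 active means inhibition above 20% together with a positive visual image hit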;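 further: compound added about 3h40 before a 20 min TNFalpha stimulation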;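 on inhibition: signal is the nuclear over cytoplasmic p65 intensity ratio per well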). Conditions: HUVEC TNFa-induced p65 nuclear translocation; cell count: measured here: nuclei count (cytotoxicity indicator), at 2.08 µM; inhibition: at 2 µM, stronger effect = higher value, 0% TNFa-plus-vehicle, 100% no-TNFa wells.
The nature of assay [2]: reduction of polyQ htt aggregates in cells – imaging, exon1htt(103Q)mCFP cells, high-content imaging, primary screen (AID 483;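 active means visual image review flags a hit and inhibition of aggregation exceeds 20%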;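 further: compound exposure lasted 3 days before fixation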;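 on nuclei count: percent of the per-plate median nuclei count of sample wells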). The conditions noted are these: exon1htt(103Q)mCFP cell line, aggregate imaging, at 2 µM; inhibition of aggregation: stronger effect = higher value; nuclei count: measured here: cell count, toxicity.
Assay [3] in a line: endothelial E-selectin expression blockers – imaging, HUVEC, immunofluorescence, MLSMR starter and 10KST1 sets, primary screen (AID 487;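 active means visually confirmed hit in the image check and inhibition above 20%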;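 on inhibition: signal is fraction of cell area covered by stained E-selectin grains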;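 on nuclei count: 100% = median nuclei count of all wells on the same plate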). Conditions: HUVEC TNFalpha-induced E-selectin immunofluorescence imaging, at 2 µM; inhibition: stronger effect = higher value; nuclei count: measured here: cell number, toxicity.
Assay [4] can be described thus: Primary imaging screen for DUSP6 inhibitors that restore phospho-Erk in transfected HeLa cells, chemical complementation (AID 609;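 active means compounds giving at least 50% inhibition in the cell-based MKP-3 phosphatase rescue imaging test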;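 on inhibition: phospho-Erk level distribution per well compared with pooled transfected vehicle control wells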). The conditions noted are these: HeLa MKP-3 transfected, phospho-Erk imaging KS statistic, at 10 µM, cells stimulated with TPA for 15 min.
Assay [5] has as its target Dual specificity protein phosphatase 6 (Homo sapiens) (UniProt Q16828). The description is as above. Conditions: HeLa MKP-3 transfected, phospho-Erk imaging KS statistic; at 10 µM; stronger effect = higher value; cells stimulated with TPA for 15 min.
Assay [6] addresses Voltage-gated potassium channel subunit beta-2 (Rattus norvegicus) (UniProt P62483). Description: inhibitors of rat Kvbeta2 reductase activity – biochemical, NADPH fluorescence, primary screen (AID 622;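 active means fluorescence slope higher than the sample average by over 3 SD, cut at about -0.22 in these data, passing the limit was not always enough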;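 further: slope of raw intensity against log time taken from 70 to 1610 s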). Conditions: recombinant KvBeta, 4-cyanobenzaldehyde reduction, at 10 µM, stronger effect = higher value.
Assay [7] shares this target. Nature of the assay: enhancers of rat Kvbeta2 NADPH turnover – biochemical, NADPH fluorescence, primary screen (AID 623;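 active means NADPH fluorescence slope more negative than the mean of all samples by about 3 SD, 99.7% confidence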;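 further: fluorescence intensity change per second fitted from 20 to 320 s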). The conditions noted are these: Recombinant KvBeta, NADPH fluorescence decrease slope, 10 min; at 10 µM; stronger effect = lower value.
Assay [8] deals with Alpha-2C adrenergic receptor (Homo sapiens) (UniProt P18825). Description: compounds altering alpha2C-coupled GIRK flux – cell-based, HEK293 alpha2C/GIRK1/2, thallium flux, primary screen (AID 624;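 active means fluorescence slope after compound addition differing from the mean of all screened samples at 99.7% confidence, in either direction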;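 further: slope of fluorescence ratio to pre-addition baseline per second over 15 to 24 s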). The conditions noted are these: thallium flux BTC fluorescence, at 10 µM, actives lie on both sides.
The nature of assay [9]: inhibitors of larval lipid processing in zebrafish, primary screen, whole organism, PED6 fluorescence, gall bladder and intestine (AID 686;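 active means a full or partial loss of lipid-probe fluorescence in the fish gall bladder, intestine or both, judged by eye; inactive means no fluorescence loss, or compound toxic to the fish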;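 further: larvae 5 to 7 days old with five fish per well; signal comes from phospholipase A2 cleavage of quenched PED6 carried via bile; overnight exposure to compound and PED6 before scoring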). The conditions noted are these: Zebrafish larvae PED6 lipid processing, fluorescence scoring; screened at 20 µM (by protocol).
A short description of assay [10]: loss of swimming-algae plug formation – whole organism, Chlamydomonas reinhardtii, WT vs cilia-less mutant, absorbance, 96-well, primary screen (AID 463189).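 Further: 0% = wild type cc124 cells in DMSO and 100% = ciliumless bld1 mutant cells.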 Conditions: Chlamydomonas reinhardtii gravitaxis, OD600 absorbance, 2 days; at 10 µM; stronger effect = higher value.
Assay [11] can be described thus: blockers of RIG-like receptor reporter activation – cell-based, Sendai virus stimulus, luciferase, 10K MLSCN set, TLR/RLR signaling modifier project, primary screen (AID 602276;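 active means inhibition at or above 50% at 10 µM; inactive means inhibition below 50%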;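 further: firefly luciferase from ISG56 promoter only with Renilla not read in this screen; 0% = Sendai virus plus DMSO and 100% = medium plus DMSO without virus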). Conditions: HEK293 RL24 IRF3 luciferase reporter, at 10 µM, stronger effect = higher value. For orientation: In a reporter assay the amount or activity of a reporter protein is the signal.
Assay [12] can be described thus: TLR3 IRF3 reporter activation blockers – cell-based, poly I:C stimulus, luciferase, 10K MLSCN set, primary screen (AID 602277;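 active means inhibition of the reporter signal at or above 50%; inactive means inhibition below 50%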). Conditions: HEK293-TLR3 RL24 IRF3 luciferase reporter, at 10 µM, stronger effect = higher value.
The mark [13] stands for this setting: measured here: cell density z-score.
The mark [14] stands for this setting: measured here: nuclear c-Myc green intensity z-score.
Setting [15] is: measured here: nuclear pErk red intensity z-score, stronger effect = higher value.

SMILES strings stand for the structures. Where “and” joins values, the source holds several entries; their conditions need not be identical. Equal values may be shown once. Calls of active or inactive are those of the source.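 How the source made its calls, unless noted: active means inhibition at or above 50% relative to wild type and mutant plate controls; inactive means inhibition below 50%.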

Sequence of Voltage-gated potassium channel subunit beta-2 (Rattus norvegicus) (P62483 whole entry, looked up): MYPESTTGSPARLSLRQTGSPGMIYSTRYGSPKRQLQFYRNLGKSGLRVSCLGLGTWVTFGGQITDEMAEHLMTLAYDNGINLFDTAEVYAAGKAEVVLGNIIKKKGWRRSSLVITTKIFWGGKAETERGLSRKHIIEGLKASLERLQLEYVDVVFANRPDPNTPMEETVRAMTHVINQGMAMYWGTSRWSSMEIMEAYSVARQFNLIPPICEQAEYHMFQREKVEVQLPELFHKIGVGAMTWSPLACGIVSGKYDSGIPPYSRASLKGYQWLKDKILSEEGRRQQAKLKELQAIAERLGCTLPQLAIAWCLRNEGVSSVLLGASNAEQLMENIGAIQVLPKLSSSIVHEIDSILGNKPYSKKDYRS
Sequence of Dual specificity protein phosphatase 6 (Homo sapiens) (Q16828 whole entry, looked up): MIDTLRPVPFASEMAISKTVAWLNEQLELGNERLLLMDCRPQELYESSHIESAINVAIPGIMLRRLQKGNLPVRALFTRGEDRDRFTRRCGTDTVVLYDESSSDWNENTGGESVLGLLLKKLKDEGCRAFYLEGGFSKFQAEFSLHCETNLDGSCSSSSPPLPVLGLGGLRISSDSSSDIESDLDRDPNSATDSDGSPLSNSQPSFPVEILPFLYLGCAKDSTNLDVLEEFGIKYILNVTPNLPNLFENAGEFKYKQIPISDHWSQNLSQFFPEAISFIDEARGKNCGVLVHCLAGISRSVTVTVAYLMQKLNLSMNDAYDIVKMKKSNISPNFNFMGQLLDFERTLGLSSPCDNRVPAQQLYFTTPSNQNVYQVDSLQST
Sequence of Alpha-2C adrenergic receptor (Homo sapiens) (P18825 whole entry, looked up): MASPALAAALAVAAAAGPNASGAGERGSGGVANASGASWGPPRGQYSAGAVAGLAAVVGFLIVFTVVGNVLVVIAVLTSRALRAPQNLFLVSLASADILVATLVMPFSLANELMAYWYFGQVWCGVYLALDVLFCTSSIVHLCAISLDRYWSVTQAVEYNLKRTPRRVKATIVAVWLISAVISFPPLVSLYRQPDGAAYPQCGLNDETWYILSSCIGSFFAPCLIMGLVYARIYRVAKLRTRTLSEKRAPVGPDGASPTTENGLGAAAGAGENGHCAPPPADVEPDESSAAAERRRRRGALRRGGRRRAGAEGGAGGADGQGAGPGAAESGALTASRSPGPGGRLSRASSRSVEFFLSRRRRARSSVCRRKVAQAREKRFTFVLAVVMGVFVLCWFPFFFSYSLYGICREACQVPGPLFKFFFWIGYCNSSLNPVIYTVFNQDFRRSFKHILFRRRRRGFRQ

The term inhibition denotes the change of the read-out against control, counted positive when it falls. For the compound `COc1cccc(N2CCN(c3ncnc4c3[nH]c3ccc(F)cc34)CC2C)c1` (stereo not given), the cell count in [1] is 342. Moreover, the inhibition in assay [1] was -7% (inactive); in assay [3], 11.4% (inactive); in [5], -3.5% (inactive); in assay [10], 25.3% (inactive); in [11], 2.95% (inactive); in assay [12], 98.8% (active). Besides, the inhibition of aggregation in assay [2] was 10.9% (inactive). The nuclei count in [2] worked out at 92.8%; in assay [3], 127%. Besides, the z-score in assay [4] (setting [13]) is 0.762; in assay [4] (setting [14]), 0.103; in assay [4] (setting [15]), -1.52. In addition, the fluorescence slope in assay [6] is -0.393 (inactive). The NADPH fluorescence slope in assay [7] is -9.3e-05 (inactive). Further, in assay [8], the slope is 0.00384 (inactive). The call in assay [9] was inactive.
As to `O=C(OCC#CCSc1nnc(-c2ccccc2)o1)c1cccs1`, the cell count in [1] turned out to be 281. For the same compound, the inhibition in [1] was -2.4% (inactive); in assay [3], -178% (inactive); in assay [5] it was 3.66% (inactive); in assay [10], -3.45% (inactive); in [11], -0.522% (inactive); in [12], 1.31% (inactive). In addition, in assay [2], the inhibition of aggregation is 8.9% (inactive). Further, the values for the nuclei count in [2] and in assay [3] were 95.4% and 132%, respectively. Also, the figures for the z-score in assay [4] (setting [13]), in assay [4] (setting [14]) and in assay [4] (setting [15]) were -0.348, 0.84 and 0.574, respectively. Besides, the fluorescence slope in assay [6] is -0.396 (inactive). Besides, the NADPH fluorescence slope in assay [7] was -4e-05 (inactive). Besides, the slope in assay [8] was 0.00513 (inactive). Moreover, the result in assay [9] was inactive.
`c1ccc2c(CC3=NCCN3)cccc2c1`: the cell count in assay [1] is 547. Moreover, the inhibition in assay [1] was -0.9% (inactive); in assay [3] it was -43.3% (inactive); in [5], 9.37% (inactive); in assay [10] it was -6.08% (inactive); in assay [11], 12.4% (inactive); in [12], 36.7% (inactive). Besides, the inhibition of aggregation in assay [2] was -4.4% (inactive). The nuclei count is 90.2% in assay [2] and 118% in assay [3]. For the same compound, the z-score was -0.259 in assay [4] (setting [13]), -0.0766 in assay [4] (setting [14]) and 1 in assay [4] (setting [15]). The fluorescence slope in [6] was -0.503 (inactive). Further, the NADPH fluorescence slope in assay [7] is -6.8e-05 (inactive). Also, in assay [8], the slope was 0.00554 (inactive). The call in assay [9] was inactive.
Take `CCn1cc(C(=O)O)c(=O)c2cc(F)c(N3CCNCC3)cc21`: the cell count in [1] came out at 576. The inhibition in assay [1] was -6.9% (inactive); in [3], -31% (inactive); in assay [5], -6.41% (inactive); in [10] it was -5.87% (inactive); in assay [11], -0.442% (inactive); in [12] it was 10.8% (inactive). In assay [2], the inhibition of aggregation is 13% (inactive). Further, the nuclei count in [2] stood at 87.7%; in assay [3] it was 108%. For the same compound, the results for the z-score in assay [4] (setting [13]), in assay [4] (setting [14]) and in assay [4] (setting [15]) were 0.515, -1.04 and 1.05, respectively. Besides, the fluorescence slope in [6] was -0.472 (inactive). For the same compound, in [7], the NADPH fluorescence slope was 1.5e-05 (inactive). The slope in assay [8] is 0.00555 (inactive). Also, the result in [9] was inactive.
As for `CC1(C)S[C@@H]2[C@H](NC(=O)C(C(=O)O)c3ccccc3)C(=O)N2[C@H]1C(=O)O` (stereo not given in full), the cell count in assay [1] was determined as 588. The inhibition in assay [1] is -12.5% (inactive); in assay [3], -51.3% (inactive); in assay [5], 13.3% (inactive); in assay [10], 37.9% (inactive); in assay [11] it was -4.51% (inactive); in assay [12], 13% (inactive). The inhibition of aggregation in assay [2] is -7.6% (inactive). Moreover, the nuclei count in assay [2] turned out to be 99.1%; in [3], 138%. The z-score was 0.424 in assay [4] (setting [13]), 0.193 in [4] (setting [14]) and -0.471 in assay [4] (setting [15]). For the same compound, the fluorescence slope in [6] was -0.487 (inactive). Besides, the NADPH fluorescence slope in assay [7] was -2.7e-05 (inactive). Moreover, in [8], the slope is 0.00471 (inactive). Also, the result in assay [9] was inactive.
`Cc1cc(NC(=O)C2=C(O)c3ccccc3S(=O)(=O)N2C)no1`: the cell count in assay [1] is 693. Also, the inhibition in assay [1] is -7.5% (inactive); in assay [3], -39.3% (inactive); in [5], 7.39% (inactive); in assay [10], -6.68% (inactive); in [11] it was 12.9% (inactive); in assay [12], 25.5% (inactive). Besides, the inhibition of aggregation in assay [2] is 9.1% (inactive). Also, the nuclei count was 108% in assay [2] and 120% in assay [3]. The z-score in assay [4] (setting [13]) was determined as 0.515; in assay [4] (setting [14]) it was 0.415; in assay [4] (setting [15]), 0.569. Further, in [6], the fluorescence slope was -0.538 (inactive). In addition, the NADPH fluorescence slope in assay [7] was -2.2e-05 (inactive). For the same compound, the slope in assay [8] is 0.00444 (inactive). For the same compound, the call in assay [9] was inactive.
Turning to `Cn1c(=O)c2c3c(sc2n2c(SCC(=O)c4ccc(Cl)cc4)nnc12)COC(C)(C)C3`, the cell count in assay [1] stood at 673. Moreover, the inhibition in [1] is -9.1% (inactive); in [3], 2.7% (inactive); in assay [5], -3.98% (inactive); in assay [10], 0.223% (inactive); in assay [11] it was 6.06% (inactive); in assay [12], 10.6% (inactive). The inhibition of aggregation in assay [2] was -12.3% (inactive). Also, the nuclei count in assay [2] came out at 105%; in assay [3], 143%. For the same compound, the z-score in [4] (setting [13]) was -0.121; in [4] (setting [14]), 0.129; in assay [4] (setting [15]) it was -1.03. The fluorescence slope in assay [6] is -0.53 (inactive). In addition, in assay [7], the NADPH fluorescence slope is -1.3e-05 (inactive). Further, the slope in [8] was 0.00419 (inactive). In addition, in assay [9], the compound was classed as inactive.
`CN1CCc2c(sc3c2c(=O)n(-c2ccccc2)c2nnc(SCc4ccccc4)n32)C1`: the cell count in assay [1] turned out to be 562. The inhibition in [1] was -16.1% (inactive); in [3], -95.1% (inactive); in assay [5] it was 3.66% (inactive); in assay [10], 5.3% (inactive); in assay [11], -12.4% (inactive); in assay [12], 98.5% (active). Besides, the inhibition of aggregation in assay [2] is 8.3% (inactive). Moreover, the nuclei count in assay [2] came out at 116%; in assay [3], 142%. Further, the z-score in assay [4] (setting [13]) is 0.865; in assay [4] (setting [14]) it was -2.08; in assay [4] (setting [15]), -0.239. Also, in [6], the fluorescence slope was -0.563 (inactive). Besides, in assay [7], the NADPH fluorescence slope is -1.4e-05 (inactive). In [8], the slope was 0.00449 (inactive). Further, in [9], the compound was classed as inactive.
As to `Oc1c(Cl)cc(Cl)cc1CNc1ccc(Br)cn1`, the cell count in [1] is 580. For the same compound, the inhibition in [1] was -1.3% (inactive); in [3], -9.9% (inactive); in [5], -3.5% (inactive); in [10] it was -5.67% (inactive); in assay [11], 17% (inactive); in assay [12] it was 20.5% (inactive). Further, the inhibition of aggregation in [2] is -20.5% (inactive). Also, the nuclei count was found to be 108% in [2] and 102% in [3]. In addition, the z-score in [4] (setting [13]) is -1.08; in assay [4] (setting [14]) it was 0.507; in assay [4] (setting [15]), -0.618. Moreover, in assay [6], the fluorescence slope is -0.357 (inactive). The NADPH fluorescence slope in assay [7] was 1.5e-05 (inactive). In assay [8], the slope was 0.00449 (inactive). In assay [9], the call was inactive.
For `CN1[C@@H](CC(=O)c2ccccc2)CCC[C@H]1C[C@H](O)c1ccccc1`, the cell count in assay [1] is 617. The inhibition in [1] is -3.2% (inactive); in [3], -81.3% (inactive); in [5], 21.2% (inactive); in [10], 1.79% (inactive) and -5.55% (inactive); in [11], 8% (inactive); in assay [12], 31.3% (inactive). In [2], the inhibition of aggregation was -2.2% (inactive). Also, the figures for the nuclei count in assay [2] and in [3] were 96.2% and 120%, respectively. Moreover, the results for the z-score in [4] (setting [13]), in assay [4] (setting [14]) and in assay [4] (setting [15]) were -0.242, -0.85 and 0.339, respectively. Further, in assay [6], the fluorescence slope is -0.436 (inactive). Further, the NADPH fluorescence slope in assay [7] was -0.000135 (inactive). Besides, in assay [8], the slope was 0.00528 (inactive). Besides, in assay [9], the call was inactive.

These data come from PubChem BioAssay.
